# In PubChem BioAssay AID602410 (Johns Hopkins Ion Channel Center, 2012):
# The campaign covered roughly 340,000 compounds. About 2,800 (0.82%) were called active. This is one part of a sample in which actives are shown more often than they occur.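 How the source made its calls: active means B-score under library mean minus 4 SD, starting fluorescence ratio at most library mean plus 5 SD; inactive means the rest.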
# Biological target: Potassium channel subfamily K member 3 (Homo sapiens) (UniProt O14649)
# Sequence (O14649 whole entry, looked up): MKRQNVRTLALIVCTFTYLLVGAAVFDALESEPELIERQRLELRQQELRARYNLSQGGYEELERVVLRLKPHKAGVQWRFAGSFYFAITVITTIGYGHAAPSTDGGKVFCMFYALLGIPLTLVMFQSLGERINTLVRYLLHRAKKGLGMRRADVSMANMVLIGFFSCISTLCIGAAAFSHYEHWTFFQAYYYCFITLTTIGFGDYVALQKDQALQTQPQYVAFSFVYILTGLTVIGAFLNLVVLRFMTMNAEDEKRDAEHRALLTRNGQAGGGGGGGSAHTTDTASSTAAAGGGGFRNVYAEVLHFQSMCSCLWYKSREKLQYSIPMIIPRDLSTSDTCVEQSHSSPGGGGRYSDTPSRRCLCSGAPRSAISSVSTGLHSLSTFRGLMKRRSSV
# Test: blockers of TASK1 two-pore potassium channel – CHO cells, FluxOR thallium flux, B-score, primary screen (AID 602410);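 on B-score: more negative B-score means stronger inhibition of thallium flux through KCNK3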
# Details: CHO-KCNK3 thallium flux, FluxOR fluorescence, at 10 µM; hits give low values
row,Structure (SMILES),B-score
1,COc1cccc(CNc2nc(C(F)(F)F)nc3ccccc23)c1,-9.39 (active)
2,O=C(c1cc(-c2ccc(O)cc2)on1)N1CCCc2ccccc21,-9.08 (active)
3,COc1ccc(N(Cc2ccccc2)S(=O)(=O)c2cccc(C(=O)O)c2)cc1,inactive
4,O=C(c1cc(-c2ccc(O)cc2)on1)N1CCOCC1,inactive
5,N#C/C(=C\c1ccccc1)c1n[nH]c(Cn2cncn2)n1,inactive
6,CC(=O)Nc1ccc(S(=O)(=O)N(CCc2ccccc2)CC(=O)N/N=C/c2ccc(C(=O)O)cc2)cc1,inactive
7,CCOC(=O)C1CCCN(C(=O)C2CCN(S(=O)(=O)c3ccc(Cl)c(C(F)(F)F)c3)CC2)C1 (stereo unspecified),inactive
8,Cc1nc2cccnc2nc1C,inactive
9,CCN(CC(=O)Nc1ccc2c(c1)OCCO2)Cc1cc(=O)oc2cc(C)c(C)cc12,-8.72 (active)
10,O=C(COC(=O)c1cccs1)NCc1cccs1,inactive
11,CCc1ccc(N2CC(C(=O)N3CCCCCC3)CC2=O)cc1 (stereo unspecified),inactive
12,Cc1cc(NC(=O)Nc2ccc(Cl)cc2)n(-c2ccccc2)n1,-10.7 (active)
13,O=S(=O)(NC1CCCCC1N1CCN(c2ccccc2F)CC1)c1ccccc1 (stereo unspecified),-9.12 (active)
14,Cc1c(C(=O)NC2CCCCC2)oc2ccccc12,inactive
15,COc1c(N2CCN(C(=S)Nc3ccccc3F)C(C)C2)c(F)cc2c(=O)c(C(=O)O)cn(C3CC3)c12 (stereo unspecified),inactive
16,CCC(C)C(=O)Nc1ccccc1N1CCN(c2ccc(F)cc2)CC1 (stereo unspecified),inactive
17,COc1ccccc1CNC(=O)COc1ccc(C)nc1[N+](=O)[O-],inactive
18,Cc1cccc(N(Cc2ccccc2)C(=O)c2ccccc2F)c1,-9.35 (active)
19,CCOc1ccc(C2c3[nH]c4ccccc4c3CCN2Cc2cccn2-c2ncccn2)cc1 (stereo unspecified),-8.75 (active)
20,O=C(NC1CC1)C1CCCN(C(=O)NC2CCCCC2)C1 (stereo unspecified),inactive
21,Cc1ccc(NC(=O)Nc2cc(-c3ccccc3)nn2C)cc1Cl,inactive
22,CN1CCN(CCCNC(=O)c2ccc(/C=C3\Oc4ccccc4N(Cc4ccc(Cl)cc4)C3=O)cc2)CC1,inactive
23,O=C(Nc1ccc(Cl)cn1)c1ccc2c(c1)OCCO2,inactive
24,COC(=O)C(C)Sc1ccc2nnc(-c3cccc(F)c3)n2n1 (stereo unspecified),inactive
25,COc1cc(/C=C(\C#N)c2nc3ccccc3[nH]2)ccc1O,-8.85 (active)
26,O=C(NCCc1c[nH]c2ccccc12)c1cc2ccccc2oc1=O,inactive

row,Structure (SMILES),B-score
1,Cc1ccc(NC(=O)COc2ccc(-n3ccnc3)cc2)cc1Cl,inactive
2,O=C(Nc1ccncc1)Nc1ccc(F)cc1,inactive
3,CN(C)CCN(C(=O)C1=COCCO1)c1nc2ccc(Cl)cc2s1,inactive
4,Cc1cc2c(=O)n(CC(=O)NCC(=O)Nc3ccc(C(C)C)cc3)cnc2s1,inactive
5,CC(C)Oc1ccc(C2NC(=O)NC2=O)cc1 (stereo unspecified),inactive
6,C=CCn1c(SCc2ccc(C(=O)NCCO)cc2)nc2ccccc2c1=O,inactive
7,Cc1ccc(S(=O)(=O)N(CC(O)CN2C(=O)NC(C)(C)C2=O)c2cccc([N+](=O)[O-])c2)cc1 (stereo unspecified),inactive
8,C/C(=N/NC(=O)c1ccn(C)n1)c1ccncc1,inactive
9,CCOC(=O)C1=C(CN2CCc3ccccc32)NC(=O)NC1c1cc(C)ccc1C (stereo unspecified),inactive
10,CCc1ccc(C(=O)CSc2nnc(C)c(=O)[nH]2)cc1,inactive
11,Cc1cccc(C(=O)NC(=S)N2CCN(c3ccc([N+](=O)[O-])cc3)CC2)c1,inactive
12,COc1ccc(-n2c(O)c(C=NCC(c3ccco3)N3CCCC3)c3ccccc3c2=O)cc1OC (stereo unspecified),inactive
13,Cc1nn(CC(=O)Nc2ccc(N(C)C)cc2)c(C)c1[N+](=O)[O-],inactive
14,CC(C)OCCCNC(=O)c1ccc(C2SCC(=O)N2Cc2ccco2)cc1 (stereo unspecified),inactive
15,Cc1cc(C)c(C)c(S(=O)(=O)N[C@@H](C)C(=O)OC(C)C(=O)NC(N)=O)c1C (stereo partly specified),inactive
16,Cc1ccc(NC(=O)c2cc([N+](=O)[O-])ccc2Cl)c(O)c1,-10.1 (active)
17,Cc1cccc(NC(=O)CN2CCCN(S(=O)(=O)c3ccc(Br)s3)CC2)c1,-11.4 (active)
18,O=C(CSc1nnc(-c2ccncc2)n1-c1ccc(Cl)cc1)Nc1ccc(C(=O)O)cc1,inactive
19,COC(=O)c1cc2c(ccn2C)n1C,inactive
20,Cc1cc(OCC(=O)NC2CCN(C)CC2)ccc1[N+](=O)[O-],inactive
21,O=C(COC(=O)CNS(=O)(=O)c1ccccc1)NC12CC3CC(CC(C3)C1)C2,inactive
22,CC(C(=O)NCC1CCCCC1)N(C)Cc1cccc(Cl)c1 (stereo unspecified),-8.9 (active)
23,CC(C)N(C(=O)CN1CCN(S(=O)(=O)c2ccc(Br)s2)CC1)C(C)C,inactive
24,Cc1ccc(C)c(S(=O)(=O)Nc2cccc(-n3cnnn3)c2)c1,inactive
25,CN(C)S(=O)(=O)c1cccc(NC(=O)Cc2ccsc2)c1,inactive
26,CCOc1ccc(N(CC(=O)OC)S(=O)(=O)c2c(C)noc2C)cc1,inactive

row,Structure (SMILES),B-score
1,O=C(COc1ccccc1F)Nc1nc(-c2ccccn2)cs1,inactive
2,COc1ccc(-c2cc(C(=O)N3CCN(Cc4ccc5c(c4)OCO5)CC3)on2)cc1OC,inactive
3,CCC(=O)c1ccc(OC(=O)/C=C/c2cc(OC)c(OC)c(OC)c2)cc1,inactive
4,Cc1ccccc1-c1nc(CS(=O)(=O)CC(=O)NC(C)c2ccccc2)c(C)o1 (stereo unspecified),inactive
5,CC(C(=O)NC1CCCC1)N(c1ccc(Oc2ccccc2)cc1)S(C)(=O)=O (stereo unspecified),inactive
6,COc1ccc(CNc2ncnc3ccccc23)cc1,inactive
7,COc1ccc(S(=O)(=O)NCCOc2ccccc2)cc1F,inactive
8,O=C(Nn1c(SCc2ccc([N+](=O)[O-])cc2)nc2ccccc2c1=O)c1ccc(F)cc1,-9.24 (active)
9,COc1ccc(Cl)cc1C=CC=Nc1ccc(S(N)(=O)=O)cc1,inactive
10,COc1ccccc1NC(=O)Nc1nc(CC(=O)Nc2ccccc2F)cs1,inactive
11,Cc1cc(Br)ccc1NC(=O)c1cnc(N2CCN(c3ccccn3)CC2)c2ccccc12,inactive
12,O=C1C(Cl)=C(Oc2ccccc2)C(=O)c2ccccc21,inactive
13,CC(=O)Nc1ccc(NC(=O)CN2CCCC(C)C2)c(Cl)c1 (stereo unspecified),inactive
14,Cc1cc(C)c2cc(CN(Cc3nnnn3Cc3ccc(F)cc3)C3CCCC3)c(=O)[nH]c2c1,inactive
15,Cc1ccc2nc(COc3ccc(N(C)S(=O)(=O)c4ccccc4)cc3)cc(=O)n2c1,inactive
16,CN(C(=O)CSc1nnc(-c2ccc(C(C)(C)C)cc2)n1C)C1CCS(=O)(=O)C1 (stereo unspecified),inactive
17,COc1cc(NC(=O)COC(=O)c2cnc(C)cn2)c(C)cc1[N+](=O)[O-],inactive
18,Cc1cc(C)nc(NNC2=CC(=O)CC(C)(C)C2)n1,inactive
19,CCC(C)(C)NC(=O)c1cc([N+](=O)[O-])ccc1N1CCCCC1,inactive
20,COc1ccc(-c2c(NC(=O)c3ccco3)oc3ccc(Cl)cc3c2=O)cc1,inactive
21,CCCOc1ccc2c3c(c(=O)oc2c1OCCC)CCC3,-11.4 (active)
22,CC(C)(C)Nc1nc(-c2ccccn2)nc2ccccc12,inactive
23,COc1ccccc1N1CCN(c2ccc([N+](=O)[O-])nc2)CC1,inactive
24,COC(=O)c1c(NC(=O)c2ccccc2F)sc2c1C(C(=O)OC)CC2 (stereo unspecified),inactive
25,c1n[nH]c(NCc2ccc3c(c2)OCO3)n1,inactive
26,Cc1cc(OCCCN2CCN(Cc3ccccc3)CC2)ccc1[N+](=O)[O-],inactive

row,Structure (SMILES),B-score
1,FC(F)(F)c1cccc(-c2cc3ccccc3nc2N2CCCC2)c1,-9.37 (active)
2,CN(CC(=O)Nc1ccc(S(=O)(=O)N2CCCC2)cc1)Cc1ccc(Cl)c(Cl)c1,inactive
3,Cc1ccccc1NC(=S)NNC(=O)c1cccc(Br)c1,inactive
4,CCOc1ccc(C(CC(=O)O)NC(=O)C23CC4CC(CC(C4)C2)C3)cc1OC (stereo unspecified),inactive
5,CN(CCC(=O)Nc1cc(S(=O)(=O)N(C)C)ccc1Cl)CC(=O)Nc1ccc(F)cc1,-16.6 (active)
6,CCOc1ccc(Br)cc1S(=O)(=O)Nc1ccc(C(=O)OC(C)C(=O)N(C)c2ccccc2)cc1 (stereo unspecified),inactive
7,C=CCN(C(=O)c1cc(C)cc(C)c1)C1(C(=O)Nc2ccccc2)CCN(C(C)C)CC1,-9.18 (active)
8,CCOC(=O)c1cc2cc(-c3c(C(=O)OCC)oc4cc(O)cc(O)c4c3=O)ccc2o1,-9.55 (active)
9,CCN1CCN(C(=O)Cn2nc(C)n3c(cc4c(OC)cccc43)c2=O)CC1,inactive
10,Cc1nc(N2CCN(c3ccccn3)CC2)c2c(C)c(C(=O)Nc3ccc(F)cc3)sc2n1,-13 (active)
11,COc1ccc(CC(=O)Nc2nc(-c3ccc(F)c(F)c3)cs2)cc1OC,-12.4 (active)
12,COc1ccc(Cl)cc1NC(=O)NC(C)C(C)(C)C (stereo unspecified),inactive
13,CCCCCCCCCCCCN1C(=O)CSC1c1cccnc1 (stereo unspecified),-18.4 (active)
14,Cc1ccc(NC(=O)CCC(=O)N2CCC(c3ccccc3)=N2)cc1S(=O)(=O)N1CCCCC1,inactive
15,Cc1ccc(NC(=O)c2sc3nc(N)c(C#N)cc3c2N)cc1,inactive
16,COc1ccc(N(CC(=O)Nc2cc(OC)ccc2OC)S(=O)(=O)c2c(C)noc2C)cc1,inactive
17,CCOc1ccc(-c2nc(N)ncc2-c2ccccc2OC)c(O)c1,inactive
18,CC(Sc1nnc(CNC(=O)c2ccccc2F)n1C)C(=O)Nc1nccs1 (stereo unspecified),inactive
19,Cc1[nH]c(C)c(S(=O)(=O)N2CCN(c3cccc(C(F)(F)F)c3)CC2)c1C(=O)N1CCCC1,inactive
20,C#CC(C)(C)NC(=O)c1cnc(-c2ccccc2)nc1-c1ccccc1,inactive
21,CCOC(=O)c1sc(-c2cccc([N+](=O)[O-])c2)cc1N,inactive
22,CCn1ncc(Br)c1C(=O)Nc1cc(C)ccc1F,-9.47 (active)
23,CCn1c(SCC(=O)NC2CCCC2)nnc1-c1ccoc1C,inactive
